This is one part of a sample in which hits are shown more often than they occur.
IL1B secr inh: inflammasome signaling inhibition, IL-1 beta readout; THP-1 LPS/ATP IL-1B secretion, AlphaLISA, 16 h; hits give low values; activity change, % at 57.5 µM; hit rate 4.7% among 360,000; AID 743279; in the data active means activity change below about -50%; inconclusive means mostly about -30% to -49%
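Secreted IL-1B measured by AlphaLISA bead assay after 16 h compound exposure of THP-1 cells; compounds (final up to 57.5 uM) added 1 h before LPS (250 ng/mL) and ATP (1.25 mM) stimulation; lower signal means less secretion.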
12-LOX inh: blocks human arachidonate 12S-lipoxygenase; P18054; purified 12hLO, xylenol orange hydroperoxide absorbance; Potency, µM (titrated, usually from 108 µM), for inactives: at the top dose activity change, negative = inhibition, hits mostly inhibitors; hit rate 1.1% among 580,000; AID 1671190; further: potency means the concentration at half of the fitted maximal effect
Target sequence (P18054 whole entry, looked up): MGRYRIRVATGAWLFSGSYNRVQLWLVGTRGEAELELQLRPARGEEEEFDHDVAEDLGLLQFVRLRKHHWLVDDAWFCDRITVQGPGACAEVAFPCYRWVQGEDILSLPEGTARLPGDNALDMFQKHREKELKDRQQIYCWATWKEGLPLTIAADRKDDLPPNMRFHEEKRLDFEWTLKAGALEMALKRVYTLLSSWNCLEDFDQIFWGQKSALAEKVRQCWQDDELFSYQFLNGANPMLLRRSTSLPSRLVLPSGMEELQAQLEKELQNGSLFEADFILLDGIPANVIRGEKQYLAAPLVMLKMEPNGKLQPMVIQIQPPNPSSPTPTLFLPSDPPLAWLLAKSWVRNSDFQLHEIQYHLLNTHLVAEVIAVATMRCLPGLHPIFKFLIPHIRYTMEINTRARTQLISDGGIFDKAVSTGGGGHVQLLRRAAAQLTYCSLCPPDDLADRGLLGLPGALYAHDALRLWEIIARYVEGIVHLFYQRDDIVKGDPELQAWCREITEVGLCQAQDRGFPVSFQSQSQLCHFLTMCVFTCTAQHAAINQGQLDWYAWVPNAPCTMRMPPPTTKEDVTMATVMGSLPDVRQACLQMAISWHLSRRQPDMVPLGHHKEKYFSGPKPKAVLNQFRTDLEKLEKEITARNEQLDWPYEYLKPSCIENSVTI
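Purified human 12hLO at 150 nM in 25 mM Hepes, 0.01% Triton X-100, pH 7.0, preincubated 15 min at room temperature with compound. Reaction started with 40 uM arachidonic acid, 30 min at room temperature. Hydroperoxide measured by Fe-xylenol orange, 573/405 nm absorbance ratio.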
HT1080 IDH1KD tx: toxicity to HT-1080 IDH1 knockdown cells (counter line) | HT-1080 IDH1 knockdown viability, ATP luminescence, 48 h | Potency, µM (doses to about 46.1 µM), for the others: at the top dose activity, negative = toxicity, usual class: cytotoxic | hit rate 2% among 360,000 | AID 686971;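 further: potency means the concentration at half of the fitted maximal effect; 0% = DMSO wells and -100% = cell-free medium wells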
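Luminescent ATP read-out (CellTiter-Glo, 10 min at room temperature) after 48 h compound exposure at 37 °C gave viability of IDH1-knockdown HT-1080 cells. Activity was normalised to DMSO and cell-free wells, then fitted as concentration-response curves.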
DT40 TDP1 no CPT: qHTS for Inhibitors of human tyrosyl-DNA phosphodiesterase 1 (TDP1): qHTS in cells in absence of CPT | Potency, µM (doses to about 46.2 µM), without a hit: at the top dose activity change, negative = growth inhibition, hits mostly inhibitors | DT40 Tdp1-/- hTDP1 cells, no CPT, ATP luminescence, 48 h | hit rate 15% among 420,000; further: potency means the concentration at half of the fitted maximal effect; nearly all actives have a fitted effect of over 55% in size
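Seeded 400 DT40-hTDP1 cells/well (vehicle DMSO, no 20 nM CPT); pinned compounds; ≥48 hr at 37 °C; CellTiter-Glo luminescence as viability measure.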
TDP1 cell CPT: DT40-hTDP1 cell growth loss with CPT | hit rate 12% among 420,000 | AID 686979 | Potency, µM (titrated, usually from 46.2 µM), inactives show at the highest dose activity change, negative = growth inhibition, actives largely listed as inhibitors | chicken DT40 Tdp1-/-;hTDP1 cells + 20 nM CPT, ATP luminescence, 48 h; further: potency means the concentration at half of the fitted maximal effect; nearly all actives have a fitted effect of over 55% in size
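Chicken DT40 Tdp1-/- cells complemented with human TDP1, 400 cells/well, exposed to compounds plus 20 nM camptothecin for at least 48 h at 37 C; viability read as ATP content by CellTiter-Glo luminescence.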
HT1080NT lethal: kills 2HG-producing HT-1080-NT fibrosarcoma cells. HT-1080-NT fibrosarcoma viability, CellTiter-Glo ATP luminescence, 48 h. Potency, µM (series often up to 46.1 µM), inactives show top-dose activity, negative = less viability, hits mostly cytotoxic. hit rate 1.6% among 360,000. AID 686970;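 further: NT is the 2HG producing partner of a matched IDH1 knockdown line; potency means the concentration at half of the fitted maximal effect; 0% = DMSO-treated cells and -100% = media-only wells without cells; nearly all actives have a fitted effect of over 55% in size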
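Read-out is CellTiter-Glo luminescence after 10 minutes at room temperature, following 48 hours' compound treatment of HT-1080-NT cells (750 cells/well, RPMI, 5% FBS, 37 degrees C).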
Starred values were filed as active, the others as inactive; i = inactive; ? = inconclusive; / = not tested or not shown; ! = a repeat was not active; [ ] = dose if it differs, or a comment. Unless noted, the call rests on the fitted dose curve; in most records, active means well fitted curve in the direction sought with a large enough effect; inconclusive means small, poorly fitted or top-dose-only effect, or another doubt; inactive means no such curve, though single readings can be large; an effect the other way counts as inactive or inconclusive. Unless noted, on the % scale 0 is the no-effect control and ±100 the full control effect.

SMILES	IL1B secr inh	12-LOX inh	HT1080 IDH1KD tx	DT40 TDP1 no CPT	TDP1 cell CPT	HT1080NT lethal
Cc1ccccc1C1CC(c2ccc(F)cc2)Nc2nc(N)nn21 (stereo not drawn)	-0.4	486.2%	0.5%	?	20.6µM*	-4.4%
CN1C(=O)COC[C@@H]1[C@H](O)c1ccc(NC(=O)C2CCC2)cc1	/	31.1%[176 µM]	/	/	/	/
COc1cc2c(cc1NC(=O)Cc1ccc(C)cc1)oc1ccccc12	-15.4	-10.0%	28.3%	?	?	?
COc1ccc(-c2nc(Cn3c(-c4ccc(F)cc4)nc(C)c(CCO)c3=O)c(C)o2)cc1	/	23.1%	/	/	/	/
COc1ccc(CCNC(=O)Nc2nc(C(N)CCc3ccccc3)cs2)cc1OC (stereo not drawn)	?	4.1%	?	?	?	16.4µM*
Cc1ccc(F)cc1NC(=O)c1ccn(Cn2nnc(-c3ccccc3)n2)n1	/	-26.5%	/	/	/	/
CCN(CCCc1ccccc1)CCCc1ccccc1	-17.9	?	?	23.1µM*!	10.3µM*!	?
COc1ccc(CNc2nc3ccccc3c3nc(-c4ccccc4)nn23)cc1	/	-18.3%	/	11.6µM*	-8.5%	/
CN1CCN(C(=O)c2ccc(N(Cc3ccc(Cl)cc3)S(C)(=O)=O)cc2)CC1	12.9	-7.1%	-0.4%[9.24 µM]	-11.7%	-7.3%	-20.8%
COc1ccc2[nH]cc(CCNC(=O)COc3ccc4ccc(=O)oc4c3)c2c1	-23.3	-5.6%	-0.8%	20.6µM*	?	4.4%
N#C/C(=C\c1ccc(-c2ccccc2C(=O)O)o1)c1nc2ccccc2[nH]1	?	?	12.1%	14.6µM*	?	22.2%
Cn1c(=O)n(C)c2cc(NS(=O)(=O)c3ccc(C(C)(C)C)cc3)c(NCc3ccccc3)cc21	/	?	/	23.1µM*	20.6µM*	/
COc1ccc(-c2cc(C(=O)N(C)Cc3ccc(F)cc3)c3ccccc3n2)cc1OC	-7.6	164.1%	-0.8%	?	23.1µM*	-3.5%
O=C(Nc1ccccc1)c1ccc(-c2ccccc2C(F)(F)F)o1	-0.5	?	-0.1%	20.6µM*	?	-2.5%
CCOC(=O)c1ccc2c(c1)nc(C1CCN(S(=O)(=O)c3cccs3)CC1)n2CC	-78.8*	-9.1%	?	?	14.6µM*	?
COc1ccc(CCN(C)C(=O)C2CCCN(C3CCN(Cc4ccccc4)CC3)C2)cc1OC (stereo not drawn)	-10.8	0.316µM*!	-2.3%	-27.6%	?	-8.9%
CCOC(=O)c1cc2cc(C(=O)NC(C)CC)ccc2[nH]1 (stereo not drawn)	/	-16.2%	/	/	/	/
COc1ccc(S(=O)(=O)N2CCOCC2)cc1NC(=O)COC(=O)CC1CC2CCC1C2 (stereo not drawn)	15.1	-10.3%	3.4%	-5.6%	-26.2%	-0.2%
Cc1ccccc1OCC(O)Cn1c2ccccc2c2ccccc21 (stereo not drawn)	-84.9*	-22.2%	?	?	?	?
CCn1c(=O)cc(SCC(=O)NCc2ccc(C)cc2)c2ccccc21	-16.7	-18.0%	?	25.9µM*	?	?
COc1ccc(C2=NOC(Cn3nc(C(=O)NCc4cccc(C(F)(F)F)c4)cc3-c3ccccc3)C2)cc1 (stereo not drawn)	-5.9	-0.7%	-4.3%	?	18.4µM*	-1.9%
CCCCn1c(N)c(N(C)C(=O)C2Cc3ccccc3C(=O)O2)c(=O)[nH]c1=O (stereo not drawn)	/	21.7%	/	/	/	/
Cc1cccc(NC(=O)c2ccc3nc(C)c(C)nc3c2)n1	/	-6.4%	/	/	/	/
Cc1nc2nc3ccn(CCN(C)C)c(=O)c3c(-c3ccccc3)n2n1	/	-21.0%	/	/	/	/
O=C(/C=C/c1cn(-c2ccccc2)nc1-c1cccnc1)c1ccco1	-95.9*	9.3%	?	10.3µM*	14.6µM*	?
SMILES	IL1B secr inh	12-LOX inh	HT1080 IDH1KD tx	DT40 TDP1 no CPT	TDP1 cell CPT	HT1080NT lethal
CC(C)c1ccc(/C=N/NC(=O)c2ccccn2)cc1	-52.5*	-0.9%	?	-11.1%	0.0326µM*	?
Cc1ccc(N2C(=O)c3ccccc3C2C(=O)c2ccc(C)c(C)c2O)cc1 (stereo not drawn)	-22.3	?	-9.9%	18.4µM*	?	0.8%
C#CCNC(=O)c1cc(-c2ccccc2OC)c2cnn(C)c2n1	/	-0.9%[6.33 µM]	/	/	/	/
Cc1ccc(C(=O)CCN2CCCCCC2)cc1	/	2.6%	/	/	/	/
O=S(=O)(NCCS(=O)(=O)N1CCN(c2cccc(Cl)c2)CC1)c1ccc(F)cc1	/	-22.4%	/	20.6µM*	-50.7%	/
CC(C)(C)OC(=O)N1Cc2ccccc2C[C@H]1C(=O)Nc1ccc2c(c1)OCO2	/	19.0%	/	/	/	/
Cc1ccc(S(=O)(=O)NC2CC2)cc1C(=O)Nc1cccc2c1CCCC2	/	-21.1%	/	/	/	/
Cc1ccc(C(NC(=O)Cc2n[nH]c(=O)c3ccccc23)C2CC2)cc1 (stereo not drawn)	/	-29.0%	/	/	/	/
CCN(CC)C(=O)CN1C(=O)/C(=C/c2ccccc2)SC1=S	-62.1*	0.0%	-1.7%	14.6µM*	18.4µM*	-0.2%
COC1CCCN(c2ccc(C(=O)N3CCC(N4CCOCC4)CC3)cn2)C1 (stereo not drawn)	/	7.0%	/	/	/	/
Cc1c(Cc2ccccc2)sc(/N=C/c2c(O)ccc3ccccc23)c1C(N)=O	18.5	/	?	?	23.1µM*	?
CCc1cccc(C)c1NS(=O)(=O)c1c(C(=O)N2CCC(C)CC2)c(C)n(C)c1C	/	-8.2%	/	?	18.4µM*	/
Cc1ccc(C(C)C)c(OCc2nnc3n2CCCCC3)c1	-28.0	?	-15.9%	?	?	-5.7%
